The values that follow come from PubChem BioAssay (Tox21).

“And” between values parts separate entries of the source, which are not always exact repeats. Equal entries are not always repeated. Records with an inconclusive call do not appear. Where a call stands in place of a potency, no number is given. Values without a mark were called inactive. The source made the active and inactive calls. Calls follow the shape of the dose curve; as a rule, active = well fitted cell-killing curve with a large enough effect in the repeat runs; inconclusive = weak or mixed curves, or effect the other way; inactive = no such curve, though single readings can be large or run the other way.
Potency is read from the fitted curve at half-maximal effect.

This test is described as follows: qHTS assay to identify small molecule antagonists of the progesterone receptor (PR) signaling pathway - cell viability counter screen (AID 1346798). Also: nearly all actives have a fitted effect of over 50% in size. To be noted: PR-UAS-bla HEK293T viability, CellTiter-Glo luminescence, 16 h; series mostly up to 92.4 µM. The source says: National Center for Advancing Translational Sciences [NCATS]
NIH Chemical Genomics Center [NCGC]
U.S. Environmental Protection Agency [EPA]
National Institutes of Environmental Health Sciences [NIEHS]
National Toxicology Program [NTP]
U.S. Food and Drug Administration [FDA]
Progesterone receptor (PR), a nuclear hormone receptor, plays an important role in development, metabolic homeostasis and reproduction. It is activated by the steroid hormone progesterone. Endocrine disrupting chemicals (EDCs) and their interactions with steroid hormone receptors like PR causes disruption of normal endocrine function. To identify the compounds that inhibit PR signaling, a PR-UAS-bla GripTite cell line i.e. PR-UAS-bla HEK293T (Invitrogen, Carlsbad, CA, USA) containing a beta-lactamase reporter gene under the control of an UAS response element was used to screen Tox21 10K compound library. The cytotoxicity of the Tox21 compound library against the PR-bla cell line was tested in parallel by measuring the cell viability using CellTiter-Glo assay in the same wells.
Tox21 Assay Protocol Summary:
PR-UAS-bla HEK293T cells were dispensed at 3,000 cells/4 uL of assay medium containing 2% charcoal stripped FBS per well into black wall/clear-bottom 1536-well plates using a Multidrop Combi (ThermoFisher Scientific, Waltham, MA) dispenser. After the assay plates were incubated at a 37C and 5% CO2 for 4 hr, 23 nL of compounds dissolved in DMSO, positive controls or DMSO only was transferred to the assay plate by a Pintool station (Kalypsys, San Diego, CA), followed by addition of 1 uL of R5020 in assay medium using a Flying Reagent Dispenser (FRD, Aurora Discovery, San Diego, CA). The plates were incubated at 37C and 5% CO2 for 16 hr. Then 1 uL of LiveBLAzer B/G FRET substrate was added using a Flying Reagent Dispenser, the plates were incubated at room temperature for 2 hours, and fluorescence intensity was measured by an Envision plate reader (PerkinElmer, Shelton, CT). For cell viability readout that measures cytotoxicity, 4 uL/well of CellTiter-Glo reagent was added into the assay plates using a FRD. After 30 min incubation at room temperature, the luminescence intensity in the plates was measured using a ViewLux (PerkinElmer) plate reader.
For the molecule `Cc1occc(=O)c1OC(=O)C(C)C`, the Potency entry was “inactive”.

With `NNCCc1ccccc1`, the Potency entry is “inactive”.

For `CCCOC(=O)c1cc(O)c(O)c(O)c1`, the Potency result was “inactive”. The same measure, in the same setting: the result for `C=C(C)C(=O)O` reads “inactive”; that for `Nc1ccc(O)cc1`, “inactive”. Same read-out and setting: to `O=C(O)CCc1ccccc1` belongs “inactive”; to `CCC(C)(C)C(=O)O[C@H]1C[C@@H](C)C=C2C=C[C@H](C)[C@H](CC[C@@H]3C[C@@H](O)CC(=O)O3)[C@H]21`, “inactive”. On the same count and under the same terms, to `C[N+]1([O-])CCOCC1` belongs “inactive”.

Turning to `Nc1nc(=S)c2[nH]cnc2[nH]1`, the Potency entry is “inactive”. As for `O=C(OCc1ccccc1)c1ccc(O)cc1`, the Potency entry was “inactive”. Still for that read-out and setting: to `CCCC(=O)c1ccccc1` belongs “inactive”.

Turning to `CCCCCCCCCCCCCC[P+](CCCC)(CCCC)CCCC`, the Potency is 30.5 µM (active) and 54.5 µM (active). With `Nc1nc2ccccc2[nH]1`, the Potency entry is “inactive”. On to `C=C(C)C1CC=C(C)C(OC(C)=O)C1` (stereo not given), for which the Potency entry is “inactive”. Still for that read-out and setting: to `CC(C(O)c1ccc(O)cc1)N1CCC(Cc2ccccc2)CC1` (stereo not given) belongs “inactive”; to `CCc1ccc(C(c2ccc(CC)cc2)C(Cl)Cl)cc1`, “inactive”. On to `CC(C)(O)CCC(C)(C)O`, for which the Potency result was “inactive”. Same read-out and setting: the result for `CC1COC(=O)O1` (stereo not given) reads “inactive”. On the same count and under the same terms, to `c1cc(C(c2ccc(OCC3CO3)cc2)C(c2ccc(OCC3CO3)cc2)c2ccc(OCC3CO3)cc2)ccc1OCC1CO1` (stereo not given) belongs “inactive”. Still for that read-out and setting: to `CC1=CC(=O)c2ccccc2C1=O` belongs “inactive”.

Consider `CC(C)C(=O)c1c(C(C)C)nn2ccccc12`, for which the Potency entry is “inactive”. As to `CCCCC/C=C/CC1CC(=O)OC1=O` (stereo not given), the Potency entry was “inactive”. In the case of `O=C(Nc1ccccc1SSc1ccccc1NC(=O)c1ccccc1)c1ccccc1`, the Potency result was “inactive”. As to `CCC(C)(Oc1ccc(C2(c3ccc(OC(C)(CC)C(=O)O)cc3)CCCCC2)cc1)C(=O)O` (stereo not given), the Potency entry was “inactive”. Still for that read-out and setting: to `CCC[C@H](N[C@@H](C)C(=O)N1[C@H](C(=O)O)C[C@@H]2CCCC[C@@H]21)C(=O)OCC` belongs “inactive”; to `C=CC(=O)OCCCCCCCC`, “inactive”; to `COC(=O)c1cccc(C(=O)OC)c1`, “inactive”. The same measure, in the same setting: the result for `CC(C)(C)NC(=O)[C@@H]1CN(Cc2cccnc2)CCN1C[C@@H](O)C[C@@H](Cc1ccccc1)C(=O)N[C@H]1c2ccccc2C[C@H]1O` reads “inactive”; that for `COC(=O)[C@H]1[C@H]2C[C@@H]3c4[nH]c5cc(OC)ccc5c4CCN3C[C@H]2C[C@@H](OC(=O)c2cc(OC)c(OC)c(OC)c2)[C@@H]1OC`, “inactive”; that for `CCCN[C@H]1CCc2nc(N)sc2C1`, “inactive”.

Regarding `O=C1NCC2(CCN(CCc3ccccc3)CC2)O1`, the Potency entry was “inactive”. The same measure, in the same setting: to `O=C(O)CP(=O)(O)O` belongs “inactive”; to `O=C1OC2(c3ccc(O)cc3Oc3cc(O)ccc32)c2ccccc21`, “inactive”; to `NC(=Nc1ccccc1)Nc1ccccc1`, “inactive”. Same read-out and setting: to `CC(C)(C)c1cc(C(C)(C)C)c(O)c(C(C)(C)C)c1` belongs “inactive”. As to `Oc1ccc(Cl)cc1Cc1cc(Cl)ccc1O`, the Potency entry is “inactive”.

For `O=C(O)c1cc(Cl)cc(Cl)c1`, the Potency entry was “inactive”. Take `NC(Cc1ccc(Cl)cc1)C(=O)O` (stereo not given): the activity change, negative = cytotoxicity is -9.96% [at 0.348 µM].

On to `COc1ccc(COC(C)=O)cc1`, for which the Potency result is “inactive”. Same read-out and setting: to `CC(C)(C)NCC(O)COc1ccccc1OCC1CCCO1` (stereo not given) belongs “inactive”.
